# Source: PubChem BioAssay (NCI)
# About 83,000 compounds went through this panel and 20% of them were active in at least one assay; those are over-represented in the sample as a whole.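 48-hour exposure, single concentration, 96-well plates; percent growth endpoint where 0 means no net growth. Active: below 10.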 Values without a mark were called inactive. Activity calls are given as the source filed them.
# System: HS 578T breast
# Test: NCI-60 one-dose screen, 48 h (100 = growth as untreated, 0 = no growth, -100 = all killed)
# Conditions: 10 µM unless noted
# Protocol: Growth inhibition of the HS 578T human tumor cell line is measured as a screen for anti-cancer activity. Cells are grown in 96 well plates and exposed to the test compound for 48 hours. Compounds are tested at a single concentration, which is 10^-5 M for most compounds. The reported endpoint is percent growth (GI% or GIPRCNT), where numbers from 0 - 100% represent growth inhibition, and numbers from -100% - 0 represent cell death. For example, a value of 40 represents 60% growth inhibition. A value of 0 means no net growth occurred over the course of the experiment. A value of -40 indicates 40% of cells at the beginning of the experiment died by the end of the experiment. A value of -100 means all cells are dead at the end of the experiment.
# NCI-60 Human Tumor Cell Lines Screen was performed using the standard one-dose NCI protocol, which is described in more detail at https://dtp.cancer.gov/discovery_development/nci-60/default.htm.
# Compounds with GIPRCNT values below 10 were considered active. Activity score was based on GIPRCNT using the following formula: […]
# Score is 0 for GIPRCNT values of 100 or above, 50 for GIPRCNT values of 0, and 100 for GIPRCNT values of -100.
row,SMILES,growth
1,CCCCc1oc2ccccc2c1C(=O)c1ccc(O)cc1,83.2%
2,COc1ccc2c(c1)c(-c1ccc(-c3cn(C)c4ccc(OC)cc34)[nH]1)cn2C,-13% (active)
3,Cc1cccc(NC(=O)CSc2nc3ccc([N+](=O)[O-])cc3[nH]2)c1,83.4%
4,CCOC(=O)c1c(NC(=O)c2ccc(C(C)(C)C)cc2)sc2cc(O)ccc12,105%
5,C=CCOC(=O)C1=C(C)NC(=O)NC1c1c(Cl)n(C)c2ccccc12 (stereo not given),98.8%
6,O=C(/C=C/c1ccccc1)Nc1ncc(Cc2ccccc2)s1,10.4%
7,CCn1cc(CNc2ccc(C(=O)Nc3cc4cc(OC)c(OC)cc4c(C)n3)cc2)c(C)n1,82.7%
8,O=C(Cn1nnc2ccccc21)N/N=C/c1ccccc1F,81.2%
9,CCCCCCCCn1ccc2cc(NC(=O)Cn3cc(CN4CCN(CC)CC4)nn3)ccc21,86.2%
10,CN1CCN(Cc2ccc(NC(=O)c3cncc(C#Cc4cnn5ccccc45)c3)cc2C(F)(F)F)CC1,-15.4% (active)
11,Nc1c(C(=O)O)cc(Cl)cc1[N+](=O)[O-],101%
12,CSCCC(NC(=O)c1ccccc1)C(=O)N/N=C1\S/C(=C/c2ccc(Cl)cc2)C(=O)N1C (stereo not given),80.5%
13,COc1ccc(/C(C)=C(\c2ccc(OCCN3CCCCCC3)cc2)c2ccc(OC(=O)c3ccccc3)cc2)cc1,35.9%
14,CC(C)(C)c1cc(C=Nc2cccc(C(F)(F)F)c2)c(O)c(C(C)(C)C)c1,102%
15,CCOC(=O)c1cn2ncnc(Oc3ccc(NC(=O)NC4CC4)c(F)c3)c2c1C,103%
16,CNCc1cccc2c1OCCOCCN(C)C(=O)CN(C)S(=O)(=O)c1ccc(cc1)-c1cnc(N)c(n1)C(=O)N2,63.3%
17,C=C1C(=O)O[C@H]2[C@H]1CC/C(CNC(=O)c1cc3ccccc3[nH]1)=C\CC[C@@]1(C)O[C@@H]21,42.7%
18,N#CCC1=NC(c2cccs2)=Nc2ccccc2S1,96.2%
19,Clc1ccc(-c2nc(-c3c[nH]c4ncccc34)cs2)cc1,44.3% [100 µM]
20,NC(=O)c1c(NC(=O)c2ccc(Cl)cc2)sc2c1CCC(=O)C2,64%

row,SMILES,growth
1,Cc1c2cnccc2c(C)c2c1c1cc(C3OCCCO3)ccc1n2C,-3.27% (active)
2,O=C1N[C@@H]2[C@@H](O)[C@@H](O)[C@H](O)C[C@H]2c2cc3c(c(O)c21)OCCO3,-9.44% (active)
3,CC(C)CCC[C@@H](C)C1CCC2C3CCC4=C/C(=N/OCCN(C)C)CC[C@]4(C)C3CC[C@@]21C (stereo not given in full),83.8%
4,Cc1ccccc1OCC(O)COc1ccccc1C,117%
5,Cc1ccc(C)c2c1C(O)(C#Cc1ccccc1)c1ccccc1C2(O)C#Cc1ccccc1 (stereo not given),72.5%
6,CC1(C)CC[C@]2(C(=O)N3CCOCC3)CC[C@]3(C)C(=CC[C@@H]4[C@@]5(C)C/C(=C/c6ccncc6)C(=O)C(C)(C)[C@@H]5CC[C@]43C)[C@@H]2C1,27.5%
7,C[C@@H]1CC[C@@]2(OC1)O[C@H]1C[C@H]3[C@@H]4CC=C5C[C@@H](O[C@@H]6O[C@H](CO)[C@@H](O[C@@H]7O[C@@H](CO)[C@H](O)[C@H]7O)[C@H](O)[C@H]6O[C@@H]6O[C@@H](C)[C@H](O)[C@@H](O)[C@H]6O)CC[C@]5(C)[C@H]4CC[C@]3(C)[C@H]1[C@@H]2C,-47.9% (active)
8,CCOC(=O)/C=C/c1c(C)[nH]c(=O)[nH]c1=O,105%
9,CCN(CC)c1ccc(N2C(=O)/C(=C/c3cccs3)SC2=S)cc1,103%
10,O=C(/C=C\c1ccco1)/C=C/c1ccco1,105%
11,CS(=O)(=O)Nc1cncc(-c2ccc3ncnc(Nc4ccc(F)c(Cl)c4)c3c2)c1,3.01% (active)
12,CCN(CC)CCCNCc1cc(-c2ccccc2)nc2cc(Cl)ccc12,24.2%
13,c1ccc(CCc2ccccc2-c2cc(-c3ccccc3)on2)cc1,89.4%
14,O=C(NCc1ccccc1O)c1cccc2ccccc12,66.5%
15,CCOC(=O)c1c(NC(=O)c2ccc(OC)cc2)sc2c(CN(C)C)c(O)ccc12,88.9%
16,Cc1nc2sc(C(=O)Nc3cccc(Cl)c3)c(N)c2cc1C(O)c1ccccc1 (stereo not given),19%
17,CCNC(=O)Oc1ccc(/C(=C(/C)Cc2ccc(OC)cc2)c2ccc(OCCN3CCCCCC3)cc2)cc1,67.2%
18,O=C(CN1CCN(c2cc3c(cc2F)c(=O)c(C(=O)O)cn3C2CC2)CC1)N/N=C/c1ccncc1,101%
19,O=C(CSc1nnc2sc(Nc3cccc(Cl)c3)nn12)c1ccc(F)cc1,97.4%
20,Cc1c2ccccc2nc2c1ccc1cccnc12,117%
